Article PMC4336329 (PLoS ONE, 2015)
Hit rate of the full screen: of about 310,000 compounds, about 14,000 (4.5%) showed an effect of 50% or more. Effects have a minus sign here. The sample holds strong results, similar compounds and a random draw of the others, so the mix is not that of the screen.

Each compound was assayed against human ether-à-go-go-related gene (hERG) potassium channel (human, UniProt Q12809) (assay: primary screen, population patch clamp on CHO cells stably expressing hERG; higher = less effect of the substance).
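Note: peak tail current of the secondary pulse compared with the same well before compound.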

human ether-à-go-go-related gene (hERG) potassium channel, sequence (Q12809 whole entry, looked up): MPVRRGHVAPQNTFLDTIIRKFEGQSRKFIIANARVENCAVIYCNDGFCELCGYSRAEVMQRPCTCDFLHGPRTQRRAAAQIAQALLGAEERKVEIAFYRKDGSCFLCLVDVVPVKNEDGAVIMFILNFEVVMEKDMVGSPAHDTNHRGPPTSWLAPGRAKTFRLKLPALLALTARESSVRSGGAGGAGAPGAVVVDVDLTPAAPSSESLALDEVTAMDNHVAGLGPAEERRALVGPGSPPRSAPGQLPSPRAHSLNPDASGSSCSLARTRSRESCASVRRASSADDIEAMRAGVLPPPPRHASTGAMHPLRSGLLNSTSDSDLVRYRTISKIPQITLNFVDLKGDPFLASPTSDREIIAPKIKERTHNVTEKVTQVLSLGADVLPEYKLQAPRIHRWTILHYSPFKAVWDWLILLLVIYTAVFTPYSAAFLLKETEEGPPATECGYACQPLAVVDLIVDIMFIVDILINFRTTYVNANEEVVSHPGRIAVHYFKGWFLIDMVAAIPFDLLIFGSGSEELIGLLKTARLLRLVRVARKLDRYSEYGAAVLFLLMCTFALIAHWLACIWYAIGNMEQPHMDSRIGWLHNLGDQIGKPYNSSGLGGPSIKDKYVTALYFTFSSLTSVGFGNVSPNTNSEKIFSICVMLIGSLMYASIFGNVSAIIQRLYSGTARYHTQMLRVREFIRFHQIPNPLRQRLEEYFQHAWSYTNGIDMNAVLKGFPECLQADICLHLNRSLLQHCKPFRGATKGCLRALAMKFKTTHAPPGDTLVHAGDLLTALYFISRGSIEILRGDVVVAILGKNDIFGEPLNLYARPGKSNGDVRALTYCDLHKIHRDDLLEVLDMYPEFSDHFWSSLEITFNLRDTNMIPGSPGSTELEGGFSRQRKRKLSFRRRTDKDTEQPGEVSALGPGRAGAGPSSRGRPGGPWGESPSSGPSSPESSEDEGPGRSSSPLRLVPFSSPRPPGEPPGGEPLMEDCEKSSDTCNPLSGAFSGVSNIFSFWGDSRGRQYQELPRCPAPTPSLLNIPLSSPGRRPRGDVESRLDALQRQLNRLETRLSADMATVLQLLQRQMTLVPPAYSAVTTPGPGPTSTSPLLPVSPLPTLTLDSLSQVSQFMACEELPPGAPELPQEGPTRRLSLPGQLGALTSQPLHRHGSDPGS

| SMILES | hERG current change (%, negative = inhibition) at 10uM [%] |
| --- | --- |
| COc1cccc(C(C(=O)NC2CCCC2)N(C(=O)c2ccco2)c2ccc(NC(C)=O)cc2)c1OC (stereo not drawn) | -64 |
| O=P(CCN1CCCCC1)(c1ccccc1)c1ccccc1 | -5.98 |
| Cc1ccc(C(=O)NC(C)C2CC3CCC2C3)cc1 (stereo not drawn) | 19.1 |
| Cc1cc(C)c(C)c(OCCNCc2ccccc2)c1.O=C(O)C(=O)O | -5.47 |
| Cn1cc(S(=O)(=O)NCc2ccco2)c(=O)n(C)c1=O | 3.03 |
| COc1cccc(CN2CC(C(=O)NCCc3ccc(C)s3)CCC2=O)c1 (stereo not drawn) | -26.5 |
| Nc1nc(-c2ccco2)cs1 | 9.88 |
| COC(=O)c1ccc(OC(=O)CCS(=O)(=O)c2ccc(C)cc2)cc1 | -16.4 |
| Cc1nnc(NC(=O)CSc2nnc(CNC(=O)C34CC5CC(CC(C5)C3)C4)n2C2CCCCC2)s1 | 2.98 |
| CC(=O)N1CCN(c2nc(-c3cccs3)nc3ccccc23)CC1 | -63.2 |
| Cc1cc(C)cc(NC(=O)C(OC(=O)c2ccc(O)cc2)c2ccccc2)c1 (stereo not drawn) | -15.2 |
| COc1ccc(-c2coc3c(CN4CCCCC4C)c(O)ccc3c2=O)cc1 (stereo not drawn) | -39.4 |
| Cc1ccc(C)c(NC(=O)CN(C)C(=O)c2ccc(-n3cncn3)c([N+](=O)[O-])c2)c1 | -26.7 |
| CCOC(=O)Cn1c(-c2ccccc2)ccc(C#N)c1=O | 8.28 |
| O=C(/C=C/c1ccc(S(=O)(=O)N2CCOCC2)cc1)N1CCN(c2ccc(F)cc2)CC1 | -25.6 |
| COC(=O)C1=C(c2ccc(OC)c(OC)c2)C[C@@H]2CC[C@H]1N2C(=O)NCCOc1ccccc1Cl | -12.7 |
| OCCN1CCN(c2ncnc3scc(-c4ccc(F)cc4)c23)CC1 | -22.1 |
| O=C1CSC(c2cn(-c3ccccc3)nc2-c2cccs2)N1Cc1ccccc1 (stereo not drawn) | -1.38 |
| Cc1ccc(-n2nc3c(=O)n(C(C)C(=O)NCc4ccccc4Cl)nc(C)c3c2C)cc1 (stereo not drawn) | -35.5 |
| CCCCc1cc(=O)oc2cc(OCC(=O)NCCN3CCOCC3)c(Cl)cc12 | 1.96 |
| O=C(CS(=O)(=O)Cc1ccccc1)Nc1ccccc1Cl | 1.09 |

| SMILES | hERG current change (%, negative = inhibition) at 10uM [%] |
| --- | --- |
| COc1ccc(C(=O)NCCC2=CCCCC2)cc1OC1CCN(C(C)C)CC1 | -78.1 |
| COc1ccc(CCN(C)CC(O)COc2ccc(C(C)=O)cc2OC)cc1OC (stereo not drawn) | -21.6 |
| O=C1C2CCCCN2C(=O)N1CCCN1CCN(c2ccc(F)cc2)CC1 (stereo not drawn) | -34.8 |
| COc1ccc(C)cc1Nc1n[n+](-c2ccccc2)c(-c2ccc(OC)c(OC)c2OC)s1.[Cl-] | -71.8 |
| CCOc1ccc(CCNC(=O)C2CCCN(c3nn4c(=O)cc(C)nc4s3)C2)cc1 (stereo not drawn) | -24.2 |
| Cc1cc(C)c(C(=O)O)c(Cl)n1 | 5.94 |
| N#Cc1nc(-c2ccco2)oc1NCCCn1ccnc1 | -19.7 |
| C=CCn1c(NCCc2ccccc2)nc2c1c(=O)n(C)c(=O)n2C | -1.17 |
| Br.CCOC(=O)c1c(CSC(=N)N)n(C)c2cc(Br)c(OC(C)=O)cc12 | -68.7 |
| Cc1ccc(CNS(=O)(=O)CCNC(=O)c2ccccc2)cc1 | -33.5 |
| COc1ccc(N2CCN(C(=O)C(=O)c3c(C)[nH]c4ccccc34)CC2)cc1 | -14.1 |
| COCCNC(=S)Nc1ccc2nc(N3CCN(C)CC3)cc(C)c2c1 | 8.03 |
| CCOc1ccccc1N(CC(=O)NC(C)(C)C)C(=O)Cn1nnc(-c2ccc(C)o2)n1 | -16 |
| Cc1cc(C)n2c(Nc3ccc4c(c3)OCCO4)c(-c3ccccc3)nc2n1 | -16.7 |
| Cc1ccc(S(=O)(=O)N2CCN(CC(=O)N/N=C/c3ccc(Br)s3)CC2)cc1 | -49 |
| Cc1ccc(S(=O)(=O)c2nc(-c3ccccc3)oc2NCCN2CCOCC2)cc1 | 3.12 |
| C/C=C(/C)C(=O)O[C@@H]1[C@H](OC(C)=O)c2c(ccc3ccc(=O)oc23)OC1(C)C | -36 |
| O=C(Nc1cccc(C(=O)N2CCOCC2)c1)c1ccccc1Cl | -17 |
| COc1ccc(C(=O)Nc2ccc3c(c2)nc2n3CCSC2)cc1 | -24.7 |
| CCOc1ccc(NS(=O)(=O)c2ccc(NC(=S)NC(=O)CC(C)C)cc2)cc1 | 8.92 |
| Cc1ccc2nc(NCc3ccccc3)c(C=NCc3cccnc3)c(=O)n2c1 | 3.39 |

| SMILES | hERG current change (%, negative = inhibition) at 10uM [%] |
| --- | --- |
| O=C(CSC(=S)N1CCCC1)N1CCN(S(=O)(=O)c2cccc([N+](=O)[O-])c2)CC1 | 5.69 |
| Nc1nc2ccc(C(=O)Nc3ccccc3)cc2s1 | 7.6 |
| Cl.Fc1ccc(COc2ccc(Br)cc2CNCC2CCCO2)cc1 (stereo not drawn) | -63.5 |
| COc1cccc(NC(=O)CN(C)C(=O)c2ccc3ccccc3c2)c1 | 1.99 |
| O=C(CCc1ccccc1)Nc1cc(NC(=O)CCc2ccccc2)cc(C(=O)O)c1 | -22 |
| CCOC(=O)CN/C=C(\C#N)c1ccccc1 | 16.2 |
| O=C(CO/N=C/c1ccc(OC(F)F)cc1)NCc1ccco1 | -51.8 |
| Cn1nc(C(=O)N2CCN(c3cccc(Cl)c3)CC2)c2c1-c1ccccc1S(=O)(=O)C2 | -53.4 |
| CC(CCc1ccccc1)NC(=O)CN1CCN(c2ccccc2)CC1 (stereo not drawn) | -55.8 |
| O=C(Nc1ccc(O)cc1)C1CCCO1 (stereo not drawn) | 16.4 |
| FC(F)(F)c1cccc(Cc2noc(CN3CCC(c4ccncc4)CC3)n2)c1 | -66.2 |
| O=S1OC(c2ccccc2)c2cc(Cl)ccc21 (stereo not drawn) | 11 |
| OC(CN1CCC(Cc2ccccc2)CC1)c1ccccc1 (stereo not drawn) | -52.9 |
| Cn1cc(CN2CCC(C(=O)Nc3cccc(-c4cccc(F)c4)c3)CC2)cn1 | -67.4 |
| O=C1CCc2cc(S(=O)(=O)N3CCC(C(=O)NCc4ccccn4)CC3)ccc2N1 | 16.9 |
| CC(=O)c1c(C)oc2ccc(OCc3ccccc3)cc12 | 0.181 |
| CN(C)S(=O)(=O)c1cccc(NC(=O)COc2ccc3ccccc3c2)c1 | -7.08 |
| O=S(=O)(Nc1nc2c(s1)CCCC2)c1ccc(F)cc1 | -21.1 |
| COc1ccc(/C=N/NC(=O)c2nn(C)cc2Br)cc1CSCc1ccco1 | -50.6 |
| COc1ncccc1C(=O)N1CCCC(N2CCN(c3ccc(F)cc3)CC2)C1 (stereo not drawn) | -26.7 |
| CCCc1nnc(SCC(=O)N2CCCC2)n1Cc1ccco1 | 1.2 |

| SMILES | hERG current change (%, negative = inhibition) at 10uM [%] |
| --- | --- |
| CCNC(=O)C(=O)N/N=C/c1cc([N+](=O)[O-])ccc1O | 4.32 |
| CC1CN(c2nn3c(=O)c4ccccc4nc3c3ccccc23)CC(C)O1 (stereo not drawn) | -25.7 |
| CN(C)c1ccc(CNn2cnnc2SCC(=O)NC(C)(C)C)cc1 | 23.4 |
| COc1ccc(N2CC(C(=O)N3CCN(c4ccccc4)CC3)CC2=O)cc1 (stereo not drawn) | -41.6 |
| O=C(O)C1CCCCC1C(=O)NCCc1ccncc1 (stereo not drawn) | 1.96 |
| COc1ccc(OC)c(CCNC(=O)C(C)n2nc(C)c3c(C)n(-c4ccc(C)cc4)nc3c2=O)c1 (stereo not drawn) | -53.2 |
| CCn1c(CC(=O)Nc2ccccc2F)nnc1SCC(=O)Nc1nnc(C)s1 | -22.2 |
| O=C(c1ccco1)N1CCN(C(=O)C2CC(c3ccc(F)cc3)=NO2)CC1 (stereo not drawn) | -72.5 |
| COc1ccc(CNC(=O)C(C)n2nc(C)c3c(C)n(-c4ccccc4)nc3c2=O)c(OC)c1 (stereo not drawn) | -8.08 |
| Cc1ccc(-n2nc3c(=O)n(C(C)C(=O)NCc4ccc(Cl)cc4)nc(C)c3c2C)cc1 (stereo not drawn) | -63.5 |
| COc1ccc(CCNC(=S)Nc2ccc(C)cc2C)cc1 | 2.89 |
| N#CCC(=O)N1CCN(Cc2ccc3c(c2)OCO3)CC1 | 16.3 |
| O=C(Nc1nnc(-c2ccc(Cl)cc2)o1)c1ccc(N2C(=O)CCC2=O)cc1 | 12.9 |
| Cc1ccc(C(C(=O)NC(C)(C)C)N(CCCN2CCOCC2)C(=O)c2ccc(-c3ccccc3)[nH]2)o1 (stereo not drawn) | -76.5 |
| COc1ccc(C2CC(c3ccc(OC)cc3)n3nc(NC(=O)c4ccco4)nc3N2)cc1 (stereo not drawn) | -19.2 |
| O=C(c1ccc2ccccc2c1)N1CCc2ccccc21 | 3.51 |
| Cc1ccc(-n2ncc3c(=O)[nH]c(SCC(=O)N4CCN(c5ccccc5)CC4)nc32)cc1 | 3.28 |
| O=C(NCc1cccnc1)c1cn(-c2ccccc2)nc1-c1cccs1 | -32 |
| CCOc1ccc(S(=O)(=O)N2CCOCC2)cc1NC(=O)C1CCC1 | 16.3 |
| Cc1ccc(-c2c[n+]3c(n2-c2ccccc2)CCC3)cc1.[Br-] | -48.9 |
| C=CCc1ccc(OCC(O)CN2CCN(c3ccccc3)CC2)c(OC)c1.Cl (stereo not drawn) | -70.3 |
